The structures appear in SMILES notation. Out of some 220,000 compounds screened, about 800 (0.36%) were called active. This is one part of a sample in which actives are shown more often than they occur. Values without a mark were called inactive. No stated cut-off is given here; in the data, active means activation above about 33% (passing the limit was not always enough); inactive means the rest.

In the assay the target is Neuropeptide Y receptor type 1 (Homo sapiens) (UniProt P25929). As to the kind of experiment: activation enhancers of human NPY-Y1 – cell-based, primary screen (AID 1304).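 Further: cells stimulated with NPY at EC10 then isoproterenol at EC100; 0% = low agonist plus stimulus and 100% = saturating agonist plus stimulus.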 To be noted: NPY-Y1 expressing cells, potentiator/agonist activation; at 3.6 µM; hits give high values.
Chain of Neuropeptide Y receptor type 1 (Homo sapiens) (P25929 whole entry, looked up): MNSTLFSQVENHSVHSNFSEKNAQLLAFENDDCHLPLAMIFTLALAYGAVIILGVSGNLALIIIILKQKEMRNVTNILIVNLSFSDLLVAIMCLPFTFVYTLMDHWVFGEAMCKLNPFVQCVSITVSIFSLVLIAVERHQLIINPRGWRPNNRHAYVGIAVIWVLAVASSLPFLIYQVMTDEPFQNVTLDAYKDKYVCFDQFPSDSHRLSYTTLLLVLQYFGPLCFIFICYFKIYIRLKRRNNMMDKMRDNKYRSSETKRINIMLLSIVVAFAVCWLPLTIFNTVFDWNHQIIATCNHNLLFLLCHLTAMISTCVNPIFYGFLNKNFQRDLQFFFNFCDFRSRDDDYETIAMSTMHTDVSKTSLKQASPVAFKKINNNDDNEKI
Take `CCSc1sc(CC)cc1C=O`: the activation was -2.95%.
As to `COC(=O)c1cc(S(=O)(=O)N2CCC(C(N)=O)CC2)oc1C`, the activation was -1.47%.
As for `C#CCOCCOCCOCCNc1nc(N2CCN(C(=O)[C@H](CCCCN)n3cc([C@@H](N)C(C)CC)nn3)CC2)nc(N2CCN(C(=O)[C@H](Cc3ccc(O)cc3)n3cc([C@@H](N)C(C)CC)nn3)CC2)n1` (stereo not given in full), the figure is 111% (active); as for `O=C(CCCN1C(=O)c2ccccc2C1=O)Oc1ccc(Cl)cc1`, -9.31%.
With `COc1ccc(C(=O)COC(=O)c2nn(C)c(=O)c3ccccc23)c(OC)c1` the figure was -10.6%; with `Cc1cc(-c2nnc(CCC(=O)NC(c3ccccc3)c3ccccc3)o2)no1`, -1.1%.
As for `CCn1c2ccccc2c2cc(NC(=O)CNC)ccc21`, the figure is -3.25%; as for `O=C(Nc1ccc(F)cc1F)N1CCCN(CCOc2ccccc2)CC1`, 4.67%.
On to `Cc1nccn1CC(=O)N/N=C/c1ccc(O)c(O)c1`, for which the activation is 2.53%.
With `CC(NS(=O)(=O)c1ccccc1)c1n[nH]c(=S)n1-c1ccccc1` (stereo not given) the figure was 30%; with `COC(=O)c1ccc(COC(=O)c2cnccn2)cc1`, -11.9%; with `O=c1[nH]oc(O)c1-c1ncc(C(F)(F)F)cc1Cl`, 7.56%.
As for `S=c1[nH]nc(-c2cc(-c3ccccc3)n[nH]2)n1/N=C/c1c2ccccc2cc2ccccc12`, the figure is 6.62%; as for `O=C(Nc1cccc(S(=O)(=O)Nc2ccc(Cl)cc2)c1)c1ccc2c(c1)OCCO2`, 43.8% (active); as for `NC(=O)C1(N2CCCCC2)CCN(C(=S)Nc2ccc(Cl)cc2)CC1`, -0.45%.
Consider `CC(=O)N(CCCN(C)C)c1nc2ccc(C)cc2s1`, for which the activation is -7.71%.
As for `Nc1nc(SCC(=O)NNc2c(Cl)cc(Cl)cc2Cl)n[nH]1`, the figure is 3.91%; as for `C=CCNC(=O)/C=C/c1ccc(C(C)C)cc1`, 9.4%.
As for `Clc1ccc(C2=CSC3=Nc4cccc5cccc(c45)N23)cc1`, the figure is -26.6%; as for `OC(COCC1COc2ccccc2O1)CN1CCN(c2ccc(F)cc2)CC1` (stereo not given), 74.5% (active).
With `COc1ccc(/C=N/NC(=O)Nc2ccc3nsnc3c2)c(OC)c1` the figure was 7.9%; with `C/C(=N\NC(=O)c1ccc(CSc2nc(C)cc(C)n2)cc1)C1CCCCC1`, 1.93%.
As for `O=C(O)C1C2C=CC(O2)C1C(=O)NCCc1cccc(Cl)c1` (stereo not given), the activation was 1.36%.
With `COc1ccc(C(=O)NCC(=O)N/N=C/c2ccc([N+](=O)[O-])s2)cc1OC`, the activation was 6.89%.
With `CC(C)(C)NC(=O)COc1ccc(CNc2ccc3[nH]c(=O)[nH]c3c2)cc1` the figure was 2.35%; with `NC(=O)C1(N2CCCCC2)CCN(C(=O)c2ccc(C#Cc3ccccc3)o2)CC1`, 62.8% (active); with `O=S1(=O)C=C(SCCN2CCCC2)c2ccccc21`, 19%.
As for `CC(=O)c1sc(NC(=O)c2ccc(C)cc2)nc1C`, the activation is 5.15%.
With `CN(c1ccccc1)S(=O)(=O)c1ccc(Cl)c(C(=O)OCC(=O)NCc2ccco2)c1` the figure was 16.8%; with `CN(C)NC(=O)C(NC(=O)c1ccc(N)cc1)C12CC3CC(CC(C3)C1)C2` (stereo not given), 5.39%; with `C/C(Cc1ccccc1)=N\NC(=O)CNC(=O)c1ccccc1Cl`, -3%.
As to `CC(O)c1nc2c(c(=O)n(C)c(=O)n2C)n1C` (stereo not given), the activation is 11.7%.
With `O=S(=O)(c1ccc(F)cc1)N1CC=C(c2ccccc2)CC1`, the activation was -6.53%.
Consider `CCc1nnc(NC(=O)CCN(c2ccc(C)cc2)S(=O)(=O)c2ccccc2)s1`, for which the activation was 1.52%.
For `O=C(NCc1ccccc1)C1=C[C@@H](c2ccc(C(F)(F)F)cc2)C[C@@H](OCc2ccc(CO)cc2)O1`, the activation was -2.07%.
For `COC(=O)c1sc(-c2ccc(C(C)(C)C)cc2)cc1NC(=O)/C=C/C(=O)O`, the activation is 51.4% (active).
With `COc1ccccc1C(c1nnnn1CC1CCCO1)N1CCN(c2ccccc2)CC1` (stereo not given) the figure was 12.6%.
As for `O=C(Nc1ccc2c(c1)CCC2)c1cccc(S(=O)(=O)N2CCN(c3ccc(F)cc3)CC2)c1`, the figure is 24.4%.
With `CC1(C)CC(=O)C=C(N2CCOCC2)C1` the figure was 11.6%; with `O=C1CC(c2cccc(Cl)c2)CC(O)=C1C=Nc1ccccc1` (stereo not given), -11.9%; with `CN1C(=O)c2ccccc2C(C(=O)NCCCN2CCCC2)C1c1c[nH]c2ccccc12` (stereo not given), 51.1% (active).
In the case of `CCOC(=O)CCCNC(=O)COC(=O)/C=C/c1ccc2c(c1)OCO2`, the activation was -7.21%.
With `CSc1nc(-c2ccco2)nn1C(=O)c1ccccc1Cl` the figure was 56.1% (active); with `Nc1nc(SCc2ccc([N+](=O)[O-])cc2)c2ncn(C3OC(CO)C(O)C3O)c2n1` (stereo not given), -25.4%; with `CCCCC(=O)Nc1cc(C)c2c(=O)oc3ccccc3c2n1`, 4.38%.
For `COc1ccc(C(=O)C2CCCN(Cc3cccn3-c3ccccn3)C2)c(C)c1` (stereo not given), the activation is 79.6% (active).
With `CCOC(=O)c1[nH]ncc1CN1CCCC(C(=O)c2ccc(OC)cc2C)C1` (stereo not given) the figure was -0.54%.
Take `Cc1c(CN2CCCCC2)c(O)n(CCO)c(=O)c1C#N`: the activation is 10.5%.
As for `COc1ccccc1NC(=O)/C=C/C(=O)O`, the figure is -17.3%; as for `O=C(COc1ccc([N+](=O)[O-])cc1)Nc1ccc(N2CCCC2)cc1`, -4.81%.

The values are drawn from PubChem BioAssay AID1304 (The Scripps Research Institute Molecular Screening Center, 2008).
